Experimental data published in PubChem BioAssay AID1220 (Sanford-Burnham Center for Chemical Genomics, 2008).
About 1,300 (0.68%) of roughly 190,000 compounds were called active. Rule as the data show it: active = inhibition above about 50%; inactive = the rest. This excerpt belongs to a sample that is enriched for actives.

Target: Mannose-6-phosphate isomerase (Homo sapiens) (UniProt P34949)
Assay: human PMI inhibitors, high substrate, primary screen, biochemical, fluorescence intensity, high mannose 6-phosphate (AID 1220)
Details: recombinant PMI enzyme, coupled fluorescence intensity; at 20 µM; hits give high values

Chain of Mannose-6-phosphate isomerase (Homo sapiens) (P34949 whole entry, looked up): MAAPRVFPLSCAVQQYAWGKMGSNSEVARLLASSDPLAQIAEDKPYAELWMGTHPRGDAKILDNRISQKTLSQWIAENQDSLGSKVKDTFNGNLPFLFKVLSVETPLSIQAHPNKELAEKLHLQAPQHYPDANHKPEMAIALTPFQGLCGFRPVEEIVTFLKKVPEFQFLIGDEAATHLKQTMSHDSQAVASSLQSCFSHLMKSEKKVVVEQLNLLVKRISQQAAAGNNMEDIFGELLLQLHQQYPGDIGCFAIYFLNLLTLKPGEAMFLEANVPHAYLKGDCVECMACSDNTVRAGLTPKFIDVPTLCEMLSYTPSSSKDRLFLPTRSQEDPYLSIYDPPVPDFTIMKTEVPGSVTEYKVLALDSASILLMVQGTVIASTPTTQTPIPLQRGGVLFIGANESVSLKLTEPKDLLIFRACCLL

Row | Structure (SMILES) | inhibition
1 | CC1CCCCN1C(=O)CSc1nnc(-c2c[nH]c3ccccc23)o1 (configuration not stated) | -3.8% (inactive)
2 | C#CCNC(=O)C1=C[C@@H](c2ccccc2)C[C@@H](OCc2ccc(CO)cc2)O1 | 28.3% (inactive)
3 | Oc1ccc(-c2cn3c(n2)SCC3)cc1O | 53.1% (active)
4 | O=C(C1=C[C@@H](c2ccc(C(F)(F)F)cc2)C[C@@H](OCCCCO)O1)N1CCOCC1 | -1.4% (inactive)
5 | O=C(NCc1ccccc1)Nc1cccn(Cc2ccccc2Cl)c1=O | 38.2% (inactive)
6 | O=C(NCCc1ccccc1)c1ccccc1F | 8.3% (inactive)
7 | COCCN=C1NN=C(c2cc(C)n(CC3CCCO3)c2C)CS1 (configuration not stated) | 54.9% (active)
8 | CCN(CC)c1ccc2c(C)c(Cl)c(=O)oc2c1 | -1.9% (inactive)
9 | O=C(Oc1cccc2c(OC(=O)N3CCCC3)cccc12)N1CCCC1 | 57.3% (active)
10 | Cc1ccc(S(=O)(=O)CC2CSc3nc4ccccc4n32)cc1 (configuration not stated) | 9.4% (inactive)
11 | COCCN1C(=O)c2oc3ccccc3c(=O)c2C1c1ccc(O)c(OC)c1 (configuration not stated) | 0.7% (inactive)
12 | CCOC(=O)c1c(C)[nH]c2ccc(O)cc12 | 6% (inactive)
13 | CCOc1ccc(N(Cc2cc3cc(OC)ccc3[nH]c2=O)C(=O)C2CCCO2)cc1 (configuration not stated) | 13.8% (inactive)
14 | CC1=CC(C)(C)N(C(=O)CCl)c2cc(C)ccc21 | -1.9% (inactive)
15 | CCOC(=O)c1ccc(NC(=S)NC2CCCC2)cc1 | -1.3% (inactive)
16 | O=[N+]([O-])c1ccc(N2CCOCC2)cc1N1CCCCC1 | -3.2% (inactive)
17 | O=C1C=CC(=O)C(C2=C3C(=O)N(CCc4ccccc4)CC(=O)N3CCC2)=C1 | 50.6% (active)
18 | CCN=c1scc(C)n1/N=C/c1cc(Br)c(O)c(Br)c1 | -6.2% (inactive)
19 | O=C(Cn1cnc2ccccc2c1=O)Nc1ccc2c(c1)OCCO2 | 52.9% (active)
20 | Cc1ccc2cccc(OCC(=O)c3cc(C)n(Cc4ccco4)c3C)c2n1 | 20.9% (inactive)
21 | COC(=O)CN1C(=O)S/C(=C/c2ccc(N3CCCCC3)o2)C1=O | 46% (inactive)
22 | CCC(=O)NC(c1ccc(OC)c(OC)c1)c1cc(Cl)c2cccnc2c1O (configuration not stated) | 41.1% (inactive)
23 | CCOC(=O)c1cnc(SC2CC(=O)N(c3ccccc3)C2=O)nc1N (configuration not stated) | 0.1% (inactive)
24 | O=[N+]([O-])c1ccccc1-c1ccc(/C=N/n2cnnc2)o1 | 51.1% (active)

Row | Structure (SMILES) | inhibition
25 | CNC(=O)CN1C(=O)c2cccc3cccc1c23 | -3.7% (inactive)
26 | CCN1/C(=C/c2cc[n+](C)cc2)C=Cc2cc(C)ccc21 | 66.7% (active)
27 | CCN1CCN(c2cc(C)c3cc(NC(=S)N4CCN(c5ccccc5)CC4)ccc3n2)CC1 | 28.1% (inactive)
28 | COc1ccc(C)cc1NC(=O)CN(C)S(=O)(=O)c1cccs1 | 1.9% (inactive)
29 | Cc1onc(-c2ccccc2Cl)c1C(=O)N1CCOC12CCCCC2 | -6.1% (inactive)
30 | CC(C)C(=O)NC(=S)Nc1ccc(S(=O)(=O)NC(C)(C)C)cc1 | -1.7% (inactive)
31 | CN=C1SC(CC(=O)Nc2cc(Cl)ccc2Cl)C(=O)N1C (configuration not stated) | -9.7% (inactive)
32 | Brc1ccc(-c2noc(COc3ccc4c(c3)CCC4)n2)o1 | 14% (inactive)
33 | Cc1ccc(Cc2cnc(NC(=O)/C(C#N)=C/c3ccc(-c4ccccc4[N+](=O)[O-])o3)s2)cc1 | 30.3% (inactive)
34 | N#CC1=C2SCN(c3ccc(F)cc3)CN2C(=O)CC1c1cccc(F)c1 (configuration not stated) | 14.8% (inactive)
35 | COCc1c(C#N)c(NCCc2ccc(F)cc2)nc(C)c1[N+](=O)[O-] | 9.3% (inactive)
36 | O=C(CCN1CCN(S(=O)(=O)c2ccc(Br)cc2)CC1)Nc1ccccc1F | -6.1% (inactive)
37 | COCCNC(=O)c1c(N)n(-c2cccc(C)c2)c2nc3ccccc3nc12 | 25.9% (inactive)
38 | COCCn1c(Cc2ccccc2)nnc1SCC(=O)NC(C)(C)C | -1.6% (inactive)
39 | COc1ccc(N=Cc2oc3ccc4ccccc4c3c2O)cc1 | 13.8% (inactive)
40 | CCOc1ccc(NC(=O)NC2CCOC(C)(C)C2)cc1 (configuration not stated) | 11.5% (inactive)
41 | NC(=O)C1(N2CCCCC2)CCN(Cc2ccc(F)cc2)CC1 | 1.7% (inactive)
42 | CC(=O)N=Cc1c(C)c(C#N)c(=O)n(C)c1O | 53% (active)
43 | COc1ccccc1CN1CCNC(=O)C1CC(=O)NCc1csc(C)n1 (configuration not stated) | 9.7% (inactive)
44 | COc1cc(/C=C(\C#N)C(=O)c2c[nH]c3ccccc23)cc(OC)c1O | 70% (active)
45 | Cc1nc2ccc(NC(=O)NCCO)cc2s1 | 3.3% (inactive)
46 | O=C(COc1ncnc2cc([N+](=O)[O-])ccc12)N(CCc1ccccc1)Cc1ccccc1 | 16.7% (inactive)
47 | CC1CC(C)(C)Nc2ccc(OC(=O)c3ccco3)cc21 (configuration not stated) | 25.5% (inactive)
48 | [O-]/C(=C(\C(=S)Nc1cccc2ccccc12)[n+]1ccccc1)c1cccs1 | 65.7% (active)

Row | Structure (SMILES) | inhibition
49 | CCOc1ccc(OCC)c(S(=O)(=O)NNC(=O)c2c(C)nc3ccccn23)c1 | -3.5% (inactive)
50 | O=C(O)CN1C(=O)/C(=C/c2ccsc2)SC1=S | -5.3% (inactive)
51 | COc1ccc2[nH]c(=O)c(CN(CCO)C(=O)NCc3ccccc3)cc2c1 | 3.9% (inactive)
52 | COc1ccc(CCN2C(=O)C3C4C=CC(C4)C3C2=O)cc1OC (configuration not stated) | 14% (inactive)
53 | CCC(NC(C)C)C(O)c1ccc(O)c(O)c1 (configuration not stated) | 61.2% (active)
54 | COc1ccc(NC(=O)c2onc(C)c2Cl)cc1OC | -15% (inactive)
55 | Cn1cc(C(c2ccccn2)c2cn(C)c3ccccc23)c2ccccc21 | -0.8% (inactive)
56 | CN(c1ccccc1)S(=O)(=O)c1ccc(Cl)c(C(=O)Nc2ccc(-c3nc4ccccc4[nH]3)cc2)c1 | 3.8% (inactive)
57 | Cc1ccc(C)c2nc3sc(C(=O)N4CCOCC4)c(N)c3cc12 | 2.2% (inactive)
58 | CCOC(=O)c1cc(C(=O)c2ccccc2O)cn2c(=O)c3c(C)c(C)sc3nc12 | 16.1% (inactive)
59 | Oc1c(Cl)cccc1C=Nc1cc(C(F)(F)F)ccc1N1CCCC1 | 7.1% (inactive)
60 | CC(C)c1ccc(S(=O)(=O)/N=C2/C=CC(=O)c3ccccc32)cc1 | 44.1% (inactive)
61 | Oc1ccc(N=Cc2ccc(-c3cccs3)s2)cc1 | 55.3% (active)
62 | O=C(NC(=S)Nc1ccc2c(c1)C(=O)c1ccccc1C2=O)c1ccc(F)cc1 | -25.8% (inactive)
63 | COc1cccc(NC(=O)CSc2nc3c(c(=O)n2C)SC(C)C3)c1 (configuration not stated) | 2.4% (inactive)
64 | O=C(/C=C/c1cccc(OCc2ccccc2)c1)c1cccnc1 | -18.2% (inactive)
65 | FC(F)(F)c1cnc(Oc2cccc3ccccc23)c(Cl)c1 | 10.7% (inactive)
66 | O=C(CN1CCN(c2ccccc2)CC1)Nc1ccc2c(c1)OCCO2 | -3.7% (inactive)
67 | S=C(Nc1ccc2c(c1)OCO2)Nc1ccc2c(c1)OCO2 | 62.3% (active)
68 | Nc1ccc(Br)cc1C(=O)O | 1.2% (inactive)
69 | O=C1CC(N2CCN(c3ccc(O)cc3)CC2)C(=O)N1c1ccc2c(c1)OCO2 (configuration not stated) | 60.4% (active)
70 | Cc1nc2ccc(NC(=O)c3ccc(S(=O)(=O)N4CCOCC4)cc3)cc2s1 | -2.3% (inactive)
71 | Cn1c(Cc2ccccc2)nnc1SCC(=O)N1CCOCC1 | -5.3% (inactive)
72 | O=C1c2ccccc2C(=O)c2c1ncn2-c1ccccc1 | 59.1% (active)
